High-throughput results (PubChem)
SMN2 splice enh – enhancers of SMN2 splice variant expression; HEK293 SMN2-luciferase splicing reporter, luminescence, 30-36 h; Potency, µM (doses to about 46.1 µM), for the others: at the top dose activity change, positive = activation, actives largely listed as activators; 210,000 tested, 2.8% active; also: % of control where 0% means no effect; nearly all actives have a fitted effect of over 55% in size
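qHTS luciferase splicing reporter: luminescence rises when SMN2 exon 7 is included in transfected HEK293 cells. Compound exposure lasted 30-36 h at 37C, with 4.5 mM final sodium butyrate as control, followed by a ONE-Glo read.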
ELG1 genotoxic – inducers of genotoxicity in HEK293T ELG1-luciferase cells; HEK293T ELG1-luciferase reporter, luminescence, 16 h; Potency, µM (doses to about 46 µM), inactives show top-dose activity change, positive = activation, hits mostly activators; 330,000 tested, 1.3% active; AID 504466; also: % of control where 0% means no effect; nearly all actives have a fitted effect of over 60% in size
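Screening used a luciferase reporter fused to human ELG1 in HEK293T cells. Luminescence was read on a CCD plate imager after 16 hr exposure and 30 min ONE-Glo incubation.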
ELG1 DNA repair – ELG1-dependent DNA repair inhibition; HEK293T ELG1-luciferase reporter, luminescence, 16 h; DNA damage induced by 5-fluorouridine; Potency, µM (series often up to 46.1 µM), without a hit: top-dose activity change, negative = inhibition, usual class: inhibitors; 330,000 tested, 2.3% active; also: % is scaled to controls: 0 for no effect and ±100 for the full control effect; nearly all actives have a fitted effect of over 55% in size
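Luminescence from the luciferase reporter, measured 30 min after ONE-Glo reagent at room temperature, was the read-out. Beforehand, 2,000 cells per well were exposed for 16 hr at 37 °C to 5-fluorouridine together with compound or vehicle.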
NPC1 promoter act – activates the NPC1 promoter. 320,000 tested, 2.4% active. Huh7 NPC1 promoter luciferase reporter, 24 h. Potency, µM (titrated, usually from 9.22 µM), for the others: at the top dose activation, most hits filed as activators; also: % of control where 0% means no effect; nearly all actives have a fitted effect of over 60% in size
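Huh7 cells stably carrying NPC1 promoter–luciferase, plated in Opti-MEM with 10% FBS for 2 h, were exposed to compound in DMSO for 24 h at 37 °C; luciferase reagent was added for 10 min and luminescence read.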
FLuc modulator – inhibits or activates purified firefly luciferase, miR-21 counter-screen; P08659; purified FLuc, Km substrates, luminescence inhibition; Potency, µM (doses to about 57.5 µM), inactives show at the highest dose activity change, negative = inhibition, actives largely listed as inhibitors; 360,000 tested, 6.9% active; AID 588342;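 also: plate controls were vehicle for no effect and reference inhibitor for full effect; nearly all actives have a fitted effect of over 55% in size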
Target sequence (P08659 whole entry, looked up): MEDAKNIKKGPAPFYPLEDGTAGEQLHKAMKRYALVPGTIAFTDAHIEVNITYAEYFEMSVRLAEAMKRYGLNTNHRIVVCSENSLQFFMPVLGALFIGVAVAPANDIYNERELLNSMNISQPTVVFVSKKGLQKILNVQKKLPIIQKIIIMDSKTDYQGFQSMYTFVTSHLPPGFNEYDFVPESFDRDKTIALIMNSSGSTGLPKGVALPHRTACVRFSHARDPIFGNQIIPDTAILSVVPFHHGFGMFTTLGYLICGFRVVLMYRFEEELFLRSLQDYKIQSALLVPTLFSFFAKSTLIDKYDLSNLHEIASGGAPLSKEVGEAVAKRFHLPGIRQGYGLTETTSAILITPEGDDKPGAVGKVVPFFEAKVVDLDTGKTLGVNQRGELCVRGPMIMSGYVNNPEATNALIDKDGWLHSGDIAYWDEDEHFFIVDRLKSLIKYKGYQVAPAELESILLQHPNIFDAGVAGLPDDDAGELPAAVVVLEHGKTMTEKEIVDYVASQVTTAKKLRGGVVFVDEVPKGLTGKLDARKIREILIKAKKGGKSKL
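Purified P. pyralis luciferase (10nM final) with 10uM D-luciferin and 10uM ATP (Km levels) in 50mM Tris acetate pH 7.5, 10mM Mg acetate, 0.01% Tween-20, 0.05% BSA; qHTS 6-point titration, ~60 µM downward; luminescence read.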
Rab9 prom act – activators of Rab9 promoter | Potency, µM (highest dose often 9.22 µM), inactives show top-dose activation, negative = inhibition, usual class: activators | Huh7 Rab9 promoter-luciferase reporter, luminescence, 24 h | 320,000 tested, 2.8% active; also: % of control where 0% means no effect; nearly all actives have a fitted effect of over 60% in size
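Luminescence from Amplite-detected luciferase (10 minutes, ambient) reports Rab9 promoter activation. Before that, stable Rab9-luciferase Huh7 cells (1500/well, reduced-serum OP-MEM I plus 10% FBS) were exposed to compound for 24 hours at 37C.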
Starred values were filed as active, the others as inactive; ? = inconclusive; . = no result shown; [ ] = dose if it differs, or a comment. Rows were chosen to be rich in hits. Some 9.2% of all compounds tested hit in one or more screens of this group. Calls follow the shape of the dose curve; as a rule, active = well fitted curve in the direction sought with a large enough effect; inconclusive = small, poorly fitted or top-dose-only effect, or another doubt; inactive = no such curve, though single readings can be large; an effect the other way counts as inactive or inconclusive. Potency is read from the fitted curve at half-maximal effect.

SMILES	SMN2 splice enh	ELG1 genotoxic	ELG1 DNA repair	NPC1 promoter act	FLuc modulator	Rab9 prom act
CCc1nnc(NC(=O)c2ccc(OC)c(S(=O)(=O)N3CCCC3)c2)s1	.	-3.8%	-15.0%	-2.1%	1.1%	2.5%
CCc1ccc2oc(-c3cccc(NC(=O)c4ccc(-c5cccc([N+](=O)[O-])c5)o4)c3)nc2c1	?	.	.	.	2.69µM*	.
COc1cccc([C@@H]2Oc3ccc(OC)cc3C(=O)[C@H]2OC(=O)NCCc2ccc(OC)c(OC)c2)c1	11.2µM*	.	.	.	.	.
O=C(CSc1ncc2c(n1)-c1ccccc1N(Cc1ccc(F)cc1)S2(=O)=O)c1ccc(Cl)cc1	.	.	.	.	1.6%	.
COC(=O)Nc1nc2c(s1)CCCC2	28.0%	?	?	16.2%	-16.8%	14.9%
Cc1nc(-c2ccccc2)sc1C(=O)/C=C/c1ccc(Cl)cc1	-23.6%	-7.1%	13.8%	-3.2%	-16.2%	0.2%
O=c1c2ccccc2nc2sc(Nc3ccc(F)cc3)nn12	.	10.3µM*	?	2µM*	?	?
CC1=NN(c2ccccc2)C(=O)/C1=C\N1CC(C)OC(C)C1 (configuration not stated)	13.7%	3.1%	-1.9%	1.4%	?	-5.7%
O=C(c1cc(COc2ccc(F)cc2Cl)on1)N1CCSCC1	.	?	?	2.82µM*	10.7µM*	3.98µM*
Cc1c(Cl)cccc1NC(=O)C(C)N(c1ccccc1)S(C)(=O)=O (configuration not stated)	-6.3%	.	.	.	-9.2%	.
CCN(C(=O)c1ccco1)c1nc(-c2ccc(OC)cc2)cs1	.	?	?	3.16µM*	12µM*	3.98µM*
COc1ccc(N2CC3=C(C2=O)C(c2ccc(O)c(OC)c2)NC(=O)N3C)cc1 (configuration not stated)	-6.5%	.	.	.	5.0%	.
CCOC(=O)c1ccc(COc2ccc(C(C)C)cc2)o1	.	?	?	0.631µM*	15.1µM*	0.501µM*
CCOc1cccc(CN2CCC(n3nccc3NC(=O)CCCc3ccccc3)CC2)c1	.	-8.2%	6.51µM*	-1.2%	-1.0%	-9.9%
C=CCn1c2ccccc2c(=O)c2cc(C#CC[C@@H](C)O)ccc21	.	?	?	3.16µM*	2.13µM*	?
COc1ccc(NC(=O)CN(C)C(=O)c2cc(-c3ccccc3)nc3ccccc23)cc1	.	-31.7%	?	-1.7%	?	0.4%
CCOc1cc(NS(=O)(=O)CC)c(OCC)cc1NC(=O)c1ccco1	-10.4%	-7.3%	16.4µM*	12.7%	-10.6%	7.5%
CCN(CC)c1ccc(C(=O)NN)cc1	-4.9%	9.8%	-5.5%	-3.0%	-3.8%	-1.9%
CC(C)(C)c1ccc(OCc2ccc(C(=O)N/N=C/c3ccc([N+](=O)[O-])cc3)o2)cc1	20.3%	1.9%	26.9%	1.58µM*	?	?
Cc1c(/C=N/NC(=O)c2sc3ccccc3c2Cl)cnn1C	4.2%	-0.5%	-0.4%	3.0%	?	-0.5%
COc1cc(NC(=O)c2cc3c(Cl)nc4ccccc4c3s2)cc(OC)c1OC	-17.0%	1.3%	6.51µM*	-12.4%	-5.8%	-8.6%
O=C(Nc1ccc(Cl)cc1)c1ccc2c(c1)OCO2	4.47µM*	?	?	0.398µM*	1.35µM*	?
N#Cc1cn(-c2ccccc2)nc1-c1ccc2c(c1)OCCO2	14.1µM*	?	?	?	-12.0%[2.3 µM]	3.98µM*
O=C(CCSCc1cnn(-c2ccccc2)c1-n1cccc1)NCc1ccc(Cl)cc1	.	.	.	.	-0.9%	.
CCCCn1cc(S(=O)(=O)c2ccc(CC)cc2)c(=O)c2cc(F)c(N3CCOCC3)cc21	.	.	.	.	-7.7%	.
SMILES	SMN2 splice enh	ELG1 genotoxic	ELG1 DNA repair	NPC1 promoter act	FLuc modulator	Rab9 prom act
CCOC(=O)c1sc(NC(=O)Nc2cccc(Cl)c2)cc1C	?	?	?	2.51µM*	1.69µM*	?
O=C(N/N=C/c1cccnc1)c1ccccc1	.	9.5%	?	16.4%	?	10.9%
CO[C@@H]1C[C@H](O[C@H]2[C@@H](C)[C@H](O[C@@H]3O[C@@H](C)C[C@@H](N(C)C)[C@@H]3OC(C)=O)[C@H](C)C[C@]3(CO3)C(=O)[C@H](C)[C@H](OC(C)=O)[C@H](C)[C@H](C)OC(=O)[C@@H]2C)O[C@H](C)[C@@H]1OC(C)=O	-8.0%[20.6 µM]	.	.	.	.	.
CCN(CC(=O)Nc1ccc(NC(C)=O)cc1)C(=O)/C=C/c1cn(-c2ccccc2)nc1-c1cccs1	.	-21.3%	?	-1.3%	16.9µM*	?
CCCn1c(O)c(N=NC(=O)c2ccco2)c2ccccc21	-11.1%	-8.0%	?	11.6%	-11.0%	-1.3%
COc1ccc(S(=O)(=O)CCC(=O)NCCc2ccc(C)cc2)cc1	4.6%	1.3%	3.1%	-1.2%	1.6%	-2.8%
CCc1nnc(NS(=O)(=O)c2ccc(N/C=C\C(=O)c3ccc(F)cc3)cc2)s1	-1.4%	-0.1%	-5.5%	3.4%	19µM*	-2.8%
Cc1ccc(C(=O)OCC(=O)Nc2c(Cl)cc(S(N)(=O)=O)cc2Cl)o1	.	-3.8%	15.2%	0.8%	-0.2%	-3.4%
O=C(Cn1nc2c(cc1=O)CCCC2)Nc1ccccc1C(F)(F)F	.	.	.	.	2.5%	.
COc1cc(OC)nc(-n2ncc(Br)c(Br)c2=O)n1	-107.1%	-15.6%	4.61µM*	-35.9%	4.6%	-43.1%
CCCCOc1ccc(C2CCC(C(C)=O)C(C)C2)cc1 (configuration not stated)	.	10.8%	?	18.9%	?	?
CCc1ccc(NC(=O)c2ccc(-c3ccccc3)s2)cc1	.	.	.	.	0.1%	.
CCOC(=O)C1(Cc2ccccc2)CCCN(Cc2cnn(CC)c2)C1 (configuration not stated)	.	-0.8%	1.2%	-6.0%	-0.8%	-9.3%
O=C(c1ccccc1)c1cc(F)c(N2CCOCC2)cc1Cl	-10.0%	-6.0%	19.4%	0.4%	?	0.2%
CN(C)c1ccc(-c2nnn(CC(=O)NCc3ccc4c(c3)OCO4)n2)cc1	?	12.9%	19.9%	16.4%	-14.6%	15.2%
O=C(CN1CCCCC1)Nc1nc(-c2ccc(Cl)cc2)cs1	.	6.8%	-3.3%	1.3%	16.9µM*	1.2%
Cc1cc(C(=O)Nc2ccccn2)cs1	7.94µM*	?	?	1.41µM*	10.7µM*	1.41µM*
